Data taken from article PMC4552634, “A New Set of Chemical Starting Points with Plasmodium falciparum Transmission-Blocking Potential for Antimalarial Drug Discovery” (PLoS ONE, 2015).
About 3,200 (25%) of roughly 13,000 compounds showed an effect of 50% or more. The list shows a part of the results.

Each molecule was assayed on P. falciparum stage V gametocytes. Conditions: 48 h, 5 µM; inhibitor.
Parameters: BacTiter-Glo ATP luminescence viability of purified stage V gametocytes in 384-well plates, per cent inhibition versus DMSO

In order of falling “% Inhibition” value:
1. COc1cc(Cn2ccc3c4c(N)nc(N)nc4ccc32)cc(OC)c1OC [TCMDC-137341]  118.6%
2. COc1ccc(CNC2Cc3ccccc3C2)cc1-c1cccc(S(=O)(=O)NCCN2CCCC2)c1 [TCMDC-132269]  112.5%
3. COc1ccc(CNC2Cc3ccccc3C2)cc1-c1ccc(S(=O)(=O)NCCN2CCCC2)cc1 [TCMDC-132248]  107.9%
4. N=C1C=C(N)C(=O)c2ccccc21 [TCMDC-141992]  106.9%
5. COc1ccc(Cn2ccc3c4c(N)nc(N)nc4ccc32)cc1 [TCMDC-139862]  105.9%
6. NCC1CCCN1Cc1ccc(-c2cccc(-c3nc4ccc(F)cc4[nH]3)c2)cc1 (stereo not drawn) [TCMDC-132998]  102.5%
7. COc1cccc(Cn2ccc3c4c(N)nc(N)nc4ccc32)c1 [TCMDC-137811]  100%
8. NCC1CCCN1Cc1cccc(-c2cccc(-c3nc4ccc(F)cc4[nH]3)c2)c1 (stereo not drawn) [TCMDC-133001]  98.63%
9. Fc1ccc2[nH]c(-c3cccc(-c4cccc(CNCCN5CCNCC5)c4)c3)nc2c1 [TCMDC-132860]  97.72%
10. Fc1ccc2[nH]c(-c3cccc(-c4ccc(CNCCN5CCNCC5)cc4)c3)nc2c1 [TCMDC-132863]  90.56%
11. O=C(Nc1cccc(CN2CCCN(Cc3ccc4c(c3)OCO4)CC2)c1)c1cc2ccccc2s1 [TCMDC-141865]  83.34%
12. Cc1cccc(C(=O)N2CCN(Cc3cccc(NC(=O)c4ccco4)c3)CC2)c1 [TCMDC-136323]  80.03%
13. CCN1CCC2(c3cccc(OC)c3)Cc3nc4ccccc4c(-c4ccccc4)c3CC2C1 (stereo not drawn) [TCMDC-138968]  77.57%
14. Cc1[nH]c(C)c(-c2ccc(C(=O)c3ccccc3)cc2)c(=O)c1Br [TCMDC-137419]  74.6%
15. Cc1[nH]c(C)c(-c2ccc(C(=O)c3ccc(Cl)cc3)cc2)c(=O)c1Cl [TCMDC-137413]  70.39%
16. NCC1CCCN1Cc1ccc(-c2ccc(-c3nc4ccc(F)cc4[nH]3)cc2)cc1 (stereo not drawn) [TCMDC-132994]  65.53%
17. COc1cc(C)nc2ccc(NC(=O)COCC(=O)Nc3ccc4nc(C)cc(OC)c4c3)cc12 [TCMDC-139461]  62.71%
18. Cc1[nH]c(C)c(-c2ccc(/C=C/c3ccccn3)cc2)c(=O)c1Cl [TCMDC-135787]  58.19%
19. CN1CCN(c2ccc(Nc3nccc(-c4cnn5ncccc45)n3)cc2Cl)CC1 [TCMDC-138688]  55.04%
20. Cc1[nH]c(C)c(-c2ccc(-c3ccc(Cl)cc3)cc2)c(=O)c1Cl [TCMDC-137416]  50.46%
21. COc1ccc(Cn2ncc3c4c(N)nc(N)nc4ccc32)cc1OC [TCMDC-131934]  49.54%
22. Cc1cccc2[nH]c(-c3cccc(-c4cccc(CN5CCCC5CN)c4)c3)nc12 (stereo not drawn) [TCMDC-132989]  49.36%
23. Cc1[nH]c(C)c(-c2csc3ccccc23)c(=O)c1Cl [TCMDC-136017]  42.39%
24. Cc1[nH]c(C)c(-c2ccc(Cl)cc2)c(=O)c1I [TCMDC-137424]  41.94%
25. O=C(N[C@@H](Cc1ccccc1)C(=O)NC1CCCCCC1)c1ccc(O)c(-c2ccc(Cl)c(Cl)c2)c1 [TCMDC-140845]  40.83%
26. NCC1CCCN1Cc1ccc(-c2ccc(-c3nc4ccccc4[nH]3)s2)cc1 (stereo not drawn) [TCMDC-132988]  37.26%
27. COCCOc1nc(N)nc2ncc(Cc3cc(OC)ccc3OC)c(C)c12 [TCMDC-137754]  36.3%
28. O=C(Nc1cccc(CN2CCN(C(=O)c3cccc(F)c3)CC2)c1)c1ccco1 [TCMDC-136324]  35.66%
29. COc1cccc(Nc2nc(N)c3ccccc3n2)c1.Cl [TCMDC-123746]  24.77%
30. COc1cccc(Nc2nc(NCCO)c3ccccc3n2)c1.Cl [TCMDC-124573]  23.38%
31. COCCOCCOCCn1ccc2c3c(N)nc(N)nc3ccc21 [TCMDC-137974]  22.53%
32. N#Cc1ccc(-c2ccc3nc(N4CCCN(C5CCC5)CC4)ccc3c2)cc1 [TCMDC-136368]  18.23%
33. COc1cccc(CN(C(=O)Nc2ccccc2F)[C@H]2C[C@H]3C(=O)Nc4cc(F)ccc4C(=O)N3C2)c1 [TCMDC-134304]  17.59%
34. CC(C)NCc1ccc(-c2ccc(-c3nc4ccc(F)cc4[nH]3)cc2)cc1 [TCMDC-132740]  14.26%
35. COCCn1ccc2c3c(N)nc(N)nc3ccc21 [TCMDC-137263]  12.7%
36. O=C(Nc1ccc(OC2CCN(Cc3ccc(F)cc3)C2)c(Cl)c1)c1ccc(F)cc1 (stereo not drawn) [TCMDC-133763]  12.34%
37. CCOc1ccc(Cc2c(C)nc3nc(N)nc(N)c3c2C)cc1 [TCMDC-137655]  8.912%
38. COc1cc(C)nc2ccc(NC(=O)Nc3ccc4nc(C)cc(OC)c4c3)cc12 [TCMDC-139138]  8.428%
39. Cn1cccc1CCNCc1ccc(-c2cccc(-c3nc4cc(F)ccc4[nH]3)c2)cc1.O=C(O)C(F)(F)F [TCMDC-132684]  7.89%
40. Cn1c(=N)cc(-c2cccc(I)c2)c2c(=O)[nH]c(N)nc21 [TCMDC-137835]  7.838%
41. Cc1c(Cl)ccc2c(C(=O)Nc3ccncc3)cc(-c3cccnc3)nc12 [TCMDC-125224]  6.226%
42. O=C(Nc1cccc(CN2CCN(Cc3ccc(O)cc3)CC2)c1)c1cc2ccccc2s1 [TCMDC-134624]  6.138%
43. COc1ccccc1C(=O)Nc1cccc(N2CCC(NCc3ccc(-n4cccn4)cc3)CC2)c1 [TCMDC-124643]  0.3581%
44. COCn1ccc2c3c(N)nc(N)nc3ccc21 [TCMDC-137505]  0.2853%
45. Fc1ccc2nc(-c3ccc(-c4ccc(CN5CCN(CCN6CCOCC6)CC5)cc4)cc3)[nH]c2c1 [TCMDC-133926]  -0.4105%
46. CC(C)C[C@H](NC(=O)c1ccc(F)cc1)C(=O)N[C@H](/C=N/NC(=O)c1ccccc1)CCc1ccccc1 [TCMDC-135680]  -1.54%
47. c1cc(Nc2nccc(-c3cnn4ncccc34)n2)cc(-c2cnco2)c1 [TCMDC-138684]  -9.488%
48. CC(C)CNC(=O)CN1C(=O)C(c2ccccc2)(c2ccccc2)N=C1N [TCMDC-137006]  -9.905%
49. CCCN(Cc1nnc(-c2ccco2)o1)C(=O)C1CCN(c2ncc(C(F)(F)F)cc2Cl)CC1 [TCMDC-125335]  -10.32%
50. O=C1c2ccccc2-n2c1nc1ccccc1c2=O [TCMDC-125859]  -11.25%
51. O=C(NCC1CCC(CNCCCc2ccccc2)CC1)c1cc(Cl)cc(Cl)c1 (stereo not drawn) [TCMDC-140679]  -14.35%
52. O=C1CCCN1CCCNCc1ccc(-c2cccc(-c3nc4ccc(F)cc4[nH]3)c2)cc1 [TCMDC-132750]  -14.96%
53. O=C(Nc1cccc(CN2CCN(C(=O)c3ccccc3)CC2)c1)c1ccco1 [TCMDC-136321]  -15.6%
54. CC(C)C[C@@H](/C=N/N1CCOC1=O)NC(=O)[C@H](CC(C)C)NC(=O)c1ccc(F)cc1 [TCMDC-136186]  -17.2%
55. CCc1ccccc1NC(=O)CN1CCN(c2ncnc3scc(-c4ccc(F)cc4)c23)CC1 [TCMDC-125248]  -17.47%
56. COc1ccccc1OCCN(CC(O)COc1cccc2[nH]c3ccccc3c12)CC(O)COc1cccc2[nH]c3ccccc3c12 (stereo not drawn) [TCMDC-141980]  -17.57%
57. Cn1ncc2c3c(CCN4CCC(NCc5cc6c(cn5)OCC6)CC4)c(Cl)cnc3ccc21 [TCMDC-136024]  -18.24%
58. COc1ccccc1NC(=O)Nc1ccc(-c2ccc(-c3nc4cccc(C)c4[nH]3)s2)cc1 [TCMDC-133201]  -21.27%
59. CC(C)(C)C(=O)Oc1ccc(CC2NCCc3cc(OC(=O)C(C)(C)C)c(OC(=O)C(C)(C)C)cc32)cc1OC(=O)C(C)(C)C (stereo not drawn) [TCMDC-131452]  -22.51%
60. Cc1ccc(Nc2nc(N/N=C/c3cccc(O)c3)nc(Nc3ccc([N+](=O)[O-])cc3)n2)cc1C [TCMDC-124125]  -28.14%
61. O=C(/C=C/c1ccc(Cl)c(Cl)c1)NCCCCCN1CCC(NC(=O)c2ccc(F)c(F)c2)CC1 [TCMDC-135838]  -28.53%
62. O=[N+]([O-])c1cccc(Nc2nccc(-c3cnn4ncccc34)n2)c1 [TCMDC-138697]  -28.72%
63. N#Cc1ccc(CN2CCCN(Cc3cccc(NC(=O)c4cc5ccccc5s4)c3)CC2)cc1 [TCMDC-141866]  -28.76%
64. O=C1NCN(c2ccc(O)cc2)C12CCN(CCCC(c1ccc(F)cc1)c1ccc(F)cc1)CC2 [TCMDC-138052]  -32.4%
65. CCCCOc1cc(C)nc2ccc(NC(=O)COCC(=O)Nc3ccc4nc(C)cc(OCCCC)c4c3)cc12 [TCMDC-140149]  -34.05%
66. Cn1nccc1C(=O)NCCNCc1cccc(-c2cccc(-c3nc4cc(F)ccc4[nH]3)c2)c1.O=C(O)C(F)(F)F [TCMDC-133020]  -34.05%
67. NC(=O)C1CCN(Cc2cccc(-c3cccc(-c4nc5ccc(F)cc5[nH]4)c3)c2)CC1 [TCMDC-132686]  -35.6%
68. O=C(/C=C/c1ccc(Cl)c(Cl)c1)NCCCCCN1CCCN(C(=O)Nc2cccc(Cl)c2)CC1 [TCMDC-135749]  -36.61%
69. Cc1ccc2[nH]c3c(NCCCN4CCOCC4)ncnc3c2c1 [TCMDC-124068]  -37.8%
70. O=C1CCCN1CCCNCc1cccc(-c2cccc(-c3nc4ccc(F)cc4[nH]3)c2)c1 [TCMDC-132765]  -41.49%
71. CCCc1cc(N2CCC(c3ccccc3)(N3CCCCC3)CC2)nc(Nc2ccc(OC)cc2)n1 [TCMDC-132389]  -43.67%
72. Fc1ccc2[nH]c3c(NCCCN4CCOCC4)ncnc3c2c1 [TCMDC-124555]  -45.7%
